The panel holds about 83,000 compounds, 20% with a hit somewhere; the sample as a whole holds those more often.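 Interpretation: 100, growth as untreated; towards 0, rising growth inhibition; 0, no net growth; 0 to -100, cell death. Compounds scoring below 10 were considered active.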 Values without a mark were called inactive. Activity calls are given as the source filed them.
Legend:
Experiment in all cases: NCI-60 one-dose screen, 48 h (100 = growth as untreated, 0 = no growth, -100 = all killed)
Settings in all cases: 10 µM
DU-145 prostate = test system: DU-145 prostate
K-562 leukemia = test system: K-562 leukemia
MALME-3M melanoma = test system: MALME-3M melanoma
MDA-MB-231 breast = test system: MDA-MB-231 breast
RXF 393 renal = test system: RXF 393 renal
SF-268 CNS = test system: SF-268 CNS
SF-295 CNS = test system: SF-295 CNS
SF-539 CNS = test system: SF-539 CNS
UACC-257 melanoma = test system: UACC-257 melanoma
M14 melanoma = test system: M14 melanoma

Row | Compound | growth (DU-145 prostate) | growth (K-562 leukemia) | growth (MALME-3M melanoma) | growth (MDA-MB-231 breast) [%] | growth (RXF 393 renal) | growth (SF-268 CNS) [%] | growth (SF-295 CNS) | growth (SF-539 CNS) [%] | growth (UACC-257 melanoma) | growth (M14 melanoma) [%]
1 | Nc1ccccc1NC(=O)CCCCCCC(=O)Nc1ccc2c(c1)/C(=C/c1ccc[nH]1)C(=O)N2 | 28.7% | 46.8% | 20% | 55.5 | 21.2% | 23.3 | 49.9% | 17 | 63.5% | 50.4
2 | O=S(=O)(NCCO)c1ccc(OCCOc2ccc(S(=O)(=O)NCCO)cc2)cc1 | 107% | 106% | 87% | 89.6 | 102% | 102 | 98.1% | 94.4 | 95% | 102
3 | O=C1CC[C@@H](C(=O)N[C@H]2CSSC[C@@H](C(=O)N/C=C/c3ccc(O)cc3)NC(=O)[C@H](Cc3ccccc3)NC(=O)[C@@H]3CCCN3C(=O)[C@@H]3CCCN3C2=O)N1 | 106% | 93.9% | 115% | 98.9 | 96.9% | 107 | 99.5% | 96.6 | 95.4% | 94.5
4 | Cc1cccc2c(Nc3ccc(NS(C)(=O)=O)cc3)c3ccc([N+](=O)[O-])cc3nc12 | -15.3% (active) | 1.15% (active) | -22% (active) | 61.4 | -31.9% (active) | 12.5 | -15.2% (active) | 16.8 | -16.3% (active) | 16.7
5 | COCc1cc2c(cc1Br)OCO2 | 112% | 107% | 98.6% | 110 | 107% | 100 | 99.1% | 95.5 | 101% | 100
6 | Cn1c([N+](=O)[O-])cnc1C=C1C(=O)c2ccccc2C1=O | 46.5% | 15.8% | 42.5% | 45.6 | 4.59% (active) | 17.7 | 110% | 17.7 | 37.4% | 19.3
7 | NC(=O)c1ccc(Br)o1 | 109% | 105% | 109% | 101 | 112% | 101 | 97.4% | 96.5 | 114% | 108
8 | O=C(Nc1ccc(OS(=O)(=O)Cc2ccccc2)cc1)C12CC3CC(CC(C3)C1)C2 | 87.4% | 13.1% | 91.8% | 78.7 | 99% | 84.6 | 60.3% | 86.1 | 99% | 77.4
9 | CCN1CCN(c2ccc(Nc3ncnc4c3nnn4CCc3cc(OC)cc(OC)c3)cc2)CC1 | 104% | 77.7% | 92.6% | 95.4 | 97.7% | 97.4 | 90.2% | 95.5 | 84.8% | 98.6
10 | O=[N+]([O-])c1cc2ncccc2c2ncccc12 | 89.7% | 49.3% | 72.8% | 60.6 | 92.4% | 91.5 | 134% | 93.6 | 90.5% | 84.5

Reference: PubChem BioAssay (NCI)
